Screening data (PubChem BioAssay)
FECH block: inhibitors of human ferrochelatase, primary screen, biochemical, purified FECH, Ni-mesoporphyrin absorbance | Ferrochelatase, mitochondrial (Homo sapiens), P22830 | Ni-mesoporphyrin absorbance 550 nm | calls only at 10 µM (by protocol) | 20,000 tested, 3.3% active | AID 1671448, 2021;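 active = enzyme reaction rate more than 3 SD below the solvent-only control wells on the same plate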;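 also: lower slope than DMSO wells means FECH inhibition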
Target sequence (P22830 whole entry, looked up): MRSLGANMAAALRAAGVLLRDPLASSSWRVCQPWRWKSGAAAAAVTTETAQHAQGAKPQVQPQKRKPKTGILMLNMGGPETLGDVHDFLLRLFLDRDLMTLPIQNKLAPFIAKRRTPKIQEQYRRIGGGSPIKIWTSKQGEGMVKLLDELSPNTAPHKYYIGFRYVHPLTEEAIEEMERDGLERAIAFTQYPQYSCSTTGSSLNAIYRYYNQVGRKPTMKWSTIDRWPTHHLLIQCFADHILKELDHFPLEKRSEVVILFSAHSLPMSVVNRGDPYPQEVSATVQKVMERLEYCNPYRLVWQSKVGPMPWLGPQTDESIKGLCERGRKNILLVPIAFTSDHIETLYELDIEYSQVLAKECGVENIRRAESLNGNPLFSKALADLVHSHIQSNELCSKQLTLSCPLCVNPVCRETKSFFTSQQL
An asterisk follows results filed as active; i = inactive; + = active, no number. This is one part of a sample in which hits are shown more often than they occur.

SMILES	FECH block
CCOc1ccc(S(=O)(=O)N2CCN(Cc3nc4cccnc4n3-c3ccccc3)CC2)cc1	i
COc1ccc(NC(=O)CN2CCCN(Cc3ccccc3)S2(=O)=O)cc1Cl	i
Cc1cccc(-n2c(CN3CCN(S(=O)(=O)c4cc(C)ccc4C)CC3)nc3cccnc32)c1	i
Cc1cc(C)n2nc(CN(C(=O)c3cccc(Cl)c3)c3ccc(F)cc3)nc2n1	i
CCc1nc2nc(C)[nH]n2c(=O)c1NC(=O)Nc1ccc(C)c(Cl)c1	i
Cc1cncc(C(=O)N2CC(c3ccccn3)C2)c1	i
CN1C(=O)c2ccccc2Sc2cc(-c3noc(-c4ccco4)n3)ccc21	i
Cc1nc2cccnc2n1C1CCN(S(=O)(=O)c2ccc(NC(=O)CC(C)C)cc2)CC1	i
CCOCCCNC(=O)C1CCN(c2ccc(-c3cccc(C)c3)nn2)CC1	i
Cc1ccc(N2C(=O)CCS2(=O)=O)cc1S(=O)(=O)N1CCC(C(N)=O)CC1	i
CCc1ccccc1OCCN(C)C(=O)c1n[nH]c(CC)c1C	i
CC(C)(C)NC(=O)N1CCN(c2cc(-c3ccc(F)cc3)ncn2)CC1	i
O=C(NCCCN1CCN(C2CCCCC2)CC1)C1CCCN1c1nnc(N2CCCC2=O)s1 (stereo not given)	+
Cc1n[nH]c(C)c1CCC(=O)N(C)Cc1cn[nH]c1-c1ccc(F)cc1	i
CCCC(=O)Nc1cccc(C(=O)N2CCC(Cc3noc(C4CC4)n3)CC2)c1	i
CCn1c(CNS(=O)(=O)c2ccc(CC(C)C)cc2)nc2cccnc21	i
CCc1ccccc1-c1c(-c2ccccc2)ncn1CCC(=O)OC	i
CC(=O)NCCc1cn(-c2cccc(OC(C)C)c2)cn1	+
Cc1cccc(NC(=O)C(C)n2nc(-c3ccc(C)c(S(N)(=O)=O)c3)c3c(c2=O)CCCC3)c1 (stereo not given)	i
O=C(NCC1CCOC1)c1cc(Cn2cnc3ccccc32)[nH]n1 (stereo not given)	i
C=Cc1ccc(Cn2c(=O)c3cnc(-c4ccc(OC)cc4)nc3n(CC)c2=O)cc1	i
CN(CCc1ccncc1)S(=O)(=O)c1ccc(N2C(=O)CCS2(=O)=O)cc1	i
Cc1nc2ncnn2c(Sc2ccccc2NC(=O)c2ccc(Br)cc2)c1C	i
CC(=O)c1cccc(NC(=O)Cn2c(C(=O)OC(C)C)cc3ccsc32)c1	i
CC(=O)Nc1ccc(Nc2nc(C)cc(N3CCCC3)n2)cc1	i
SMILES	FECH block
Cc1ccc(NCc2cc(=O)n3[nH]c(NCc4ccc(F)cc4)nc3n2)cc1C	i
CCc1ccccc1NCc1cc(=O)n2[nH]c(NCc3ccc(F)cc3)nc2n1	i
Cc1ccc(Cn2c(CNC(=O)c3cccnc3)nc3cccnc32)cc1	+
Cc1cccc(C(C(=O)NCc2nnc3n2CCC3)N(C)C)c1 (stereo not given)	i
Cc1ccc(NC(=O)CSc2cc(N3CCCCC3)ncn2)cc1F	i
CCCC(=O)Nc1nc2n(n1)C(c1c(F)cccc1Cl)C=C(c1ccccc1)N2 (stereo not given)	+
CCCN(Cc1ccccc1OC)Cc1c(C)nn(C)c1Cl	i
Cc1nc2nc(-c3ccccc3)nn2c(Sc2ccccc2N)c1C	i
Cc1nnnn1-c1cccc(-c2n[nH]c(Cc3ccccc3)n2)c1	i
CCCNC(=O)c1nc[nH]c1C(=O)N1CCN(Cc2ccccc2)CC1	i
Cc1ccc(-c2nc3cccnc3n2CCNS(=O)(=O)c2ccc(C)cc2)cc1	i
CCn1nc(C(=O)O)c2c1CCN(C(=O)C(c1cccnc1)N1CCCC1)C2 (stereo not given)	i
Cc1oc(-c2ccccc2Cl)cc1C(=O)NCCc1cnc[nH]1	+
Cc1ccc(Cl)cc1N1CCN(C(=O)c2nc3ccccc3n(C)c2=O)CC1	i
COc1c(C)cc(C(=O)C2CCCN(C(=O)C(=O)Nc3ccccc3)C2)cc1C (stereo not given)	i
O=c1oc2ccccc2n1CCN1CCc2[nH]cnc2C1c1ccccn1 (stereo not given)	i
CCc1cc(CN(C)C(=O)c2cnon2)on1	i
O=S(=O)(NCc1nc2cccnc2n1C1CCCCC1)c1ccc(Cl)cc1	i
O=C(Nc1nc2n(n1)C(c1ccc(F)cc1)C=C(c1ccccc1)N2)c1ccccc1 (stereo not given)	+
CCOC(=O)c1cc2ccsc2n1CC(=O)N(CC)c1ccccc1	+
COCCNc1nc(Nc2cccc(Cl)c2)c2cnn(-c3ccccc3)c2n1	i
CCN(CC1CCCCO1)C(=O)c1ccncc1F (stereo not given)	i
CCn1c(=O)n(Cc2cccc(Cl)c2)c(=O)c2cnc(-c3ccc(OC)cc3)nc21	+
Cc1cccc(CN2CCCN(CC(=O)Nc3cccc(Br)c3)S2(=O)=O)c1	i
COc1ccc(CNc2nc3nc(CN4CCOCC4)cc(=O)n3[nH]2)cc1	+
SMILES	FECH block
O=C(NCCc1csc(-c2cccnc2)n1)C1CNCCO1 (stereo not given)	i
O=C(C(=O)N1CC[C@@H](c2ccc3c(c2)OCO3)[C@H](O)C1)c1ccco1	i
Cc1cc(C)n2nc(CN(C(=O)CC(C)C)c3ccccc3)nc2n1	i
Cc1cc(N(C)C)nc(N2CCN(S(=O)(=O)c3ccccc3)CC2)n1	+
CCCC(Nc1cc(C)nc(-c2cccnc2)n1)c1nccn1C (stereo not given)	i
O=C(Nc1cccc(Br)c1)N1CCC(n2cnc3cccnc32)CC1	i
Cc1ccc(C)c(CN2CC(=O)N(Cc3ccc(Cl)cc3)c3ccccc3S2(=O)=O)c1	+
Cc1cc(C)cc(C(=O)Nc2ccc(Nc3nc(C)cc(N(C)C)n3)cc2)c1	+
COc1ccccc1CNc1nc2nc(CNc3ccccc3)cc(=O)n2[nH]1	i
Cc1nnsc1CNC(=O)CC(c1ccccc1)c1ccc(F)cc1 (stereo not given)	i
CCCc1ncncc1C(=O)N1Cc2cnc(CC)nc2C1	i
CC(C)NC(=O)[C@@H]1C[C@H](N)CN1C(=O)c1cccc2c3c([nH]c12)CCCC3	+
CCC(=O)Nc1nc2n(n1)C(c1c(F)cccc1Cl)C=C(c1ccc(C)cc1)N2 (stereo not given)	i
O=c1cc(CNc2ccc(F)cc2)nc2nc(NCc3ccccc3)[nH]n12	i
CCOC(=O)c1c(NC(=O)c2c(F)cccc2F)sc2c1CCN(C)C2	i
COc1ccc(-c2cc(N3CCN(S(=O)(=O)c4ccc(F)cc4)CC3)ncn2)cc1	i
O=c1c(NCc2ccccc2Cl)c(-c2ccc3c(c2)CCCC3)c1=O	i
COc1ccc(NCc2cc(=O)n3[nH]c(NCc4ccccc4Cl)nc3n2)cc1	i
O=c1cc(CNc2ccccc2)nc2nc(NCc3ccccc3)[nH]n12	i
CC(=O)NCCn1ccnc1-c1ccccc1OCc1ccccc1	i
Cc1cc(C)n2nc(CN(C(=O)Cc3ccccc3)c3ccc(Cl)cc3)nc2n1	i
CCC(=O)Nc1nc2n(n1)C(c1ccccc1Cl)C=C(c1ccc(Cl)cc1)N2 (stereo not given)	i
CC(=O)NCC(=O)N1Cc2cnc(CC(C)C)nc2C1	i
Cc1cc(NC(=O)Cn2cncn2)n(-c2ccccc2)n1	i
COc1cc(Nc2cc(-n3nc(C)cc3C)ncn2)cc(OC)c1	+
